Experimental data from the supplement of paper PMC11732987, “Enantioselective OTUD7B fragment discovery through chemoproteomics screening and high-throughput optimisation” (Communications Chemistry, 2025).

Tests used:
Experiment in all cases: log2 ratio of Biotin-Ahx-Ub-VS probe labelling (fragment/DMSO); higher = less target engagement (more negative = stronger competition), active = hit call of the paper (q ≤ 0.05, log2 ratio ≤ -1)
Conditions in all cases: compound concentration: 200 uM; treatment time: 3 h
[1] = molecular target: T1, OTUD6B (UniProt Q8N6M0)
T1 sequence (whole entry): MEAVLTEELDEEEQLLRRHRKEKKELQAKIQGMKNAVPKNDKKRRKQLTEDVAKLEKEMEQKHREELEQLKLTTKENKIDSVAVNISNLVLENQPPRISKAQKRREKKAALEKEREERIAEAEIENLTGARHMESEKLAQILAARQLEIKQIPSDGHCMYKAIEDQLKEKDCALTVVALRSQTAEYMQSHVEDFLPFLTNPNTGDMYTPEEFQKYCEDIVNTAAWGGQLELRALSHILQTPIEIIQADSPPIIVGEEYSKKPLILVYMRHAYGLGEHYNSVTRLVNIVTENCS
Method in brief: (§1)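 In triplicate, 495 µg of HEK293T lysate per sample was incubated with fragment at 200 µM or vehicle for 3 h. Biotin-Ahx-Ub-VS was then added to 0.5 µM final for 1 h, and labelled DUBs were captured with NeutrAvidin, digested with LysC and trypsin, and measured by diaPASEF LC-MS/MS. Data are average log2 fragment/vehicle ratios by unpaired t-test from global-median-normalised Spectronaut label-free quantities, restricted to proteins with ≥2 unique peptides.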

[2] = molecular target: T2, OTUD7B (UniProt Q6GQQ9)
T2 sequence (whole entry): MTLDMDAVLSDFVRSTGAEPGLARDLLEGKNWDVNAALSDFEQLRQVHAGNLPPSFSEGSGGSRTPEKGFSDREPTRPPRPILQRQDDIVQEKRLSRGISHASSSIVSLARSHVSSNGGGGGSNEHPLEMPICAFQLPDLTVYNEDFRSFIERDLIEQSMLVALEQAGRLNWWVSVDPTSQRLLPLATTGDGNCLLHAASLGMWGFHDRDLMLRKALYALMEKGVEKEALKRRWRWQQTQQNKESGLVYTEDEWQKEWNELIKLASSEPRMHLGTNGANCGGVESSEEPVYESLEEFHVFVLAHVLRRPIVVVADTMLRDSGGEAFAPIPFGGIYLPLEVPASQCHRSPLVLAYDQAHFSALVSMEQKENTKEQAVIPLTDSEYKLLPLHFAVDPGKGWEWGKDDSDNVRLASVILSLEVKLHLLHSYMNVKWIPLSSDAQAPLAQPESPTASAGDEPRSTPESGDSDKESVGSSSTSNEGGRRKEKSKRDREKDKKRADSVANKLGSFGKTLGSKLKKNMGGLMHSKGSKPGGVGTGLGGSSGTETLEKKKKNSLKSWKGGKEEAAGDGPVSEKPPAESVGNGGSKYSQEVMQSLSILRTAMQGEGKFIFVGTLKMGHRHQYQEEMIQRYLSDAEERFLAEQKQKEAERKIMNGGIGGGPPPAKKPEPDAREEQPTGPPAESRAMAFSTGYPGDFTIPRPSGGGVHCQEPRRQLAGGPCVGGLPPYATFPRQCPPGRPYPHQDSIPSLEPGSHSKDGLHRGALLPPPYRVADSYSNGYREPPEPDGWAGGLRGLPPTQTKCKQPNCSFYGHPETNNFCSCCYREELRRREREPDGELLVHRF
Method in brief: as §1

[3] = molecular target: PRPF8 (UniProt Q6P2Q9)
Method in brief: as §1

[4] = molecular target: T3, PSMD7 (UniProt P51665)
T3 sequence (whole entry): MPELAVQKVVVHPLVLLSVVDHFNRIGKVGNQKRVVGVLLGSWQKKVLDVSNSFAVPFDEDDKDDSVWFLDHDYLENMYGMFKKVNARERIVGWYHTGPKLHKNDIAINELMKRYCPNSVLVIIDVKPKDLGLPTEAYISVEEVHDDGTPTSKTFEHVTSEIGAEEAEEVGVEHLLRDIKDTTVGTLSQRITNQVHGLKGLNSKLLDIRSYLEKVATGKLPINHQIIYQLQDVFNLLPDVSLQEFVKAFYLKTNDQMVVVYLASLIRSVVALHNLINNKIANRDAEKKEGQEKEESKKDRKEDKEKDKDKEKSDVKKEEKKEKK
Method in brief: as §1

[5] = molecular target: UCHL1 (UniProt P09936)
Method in brief: as §1

[6] = molecular target: T4, UCHL3 (UniProt P15374)
T4 sequence (whole entry): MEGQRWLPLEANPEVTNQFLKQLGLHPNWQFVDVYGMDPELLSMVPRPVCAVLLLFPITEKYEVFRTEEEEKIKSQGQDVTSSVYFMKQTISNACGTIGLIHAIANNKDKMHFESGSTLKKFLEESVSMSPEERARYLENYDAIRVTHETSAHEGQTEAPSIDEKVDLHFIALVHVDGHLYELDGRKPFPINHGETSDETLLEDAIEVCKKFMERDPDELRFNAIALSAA
Method in brief: as §1

[7] = molecular target: T5, UCHL5 (UniProt Q9Y5K5)
T5 sequence (whole entry): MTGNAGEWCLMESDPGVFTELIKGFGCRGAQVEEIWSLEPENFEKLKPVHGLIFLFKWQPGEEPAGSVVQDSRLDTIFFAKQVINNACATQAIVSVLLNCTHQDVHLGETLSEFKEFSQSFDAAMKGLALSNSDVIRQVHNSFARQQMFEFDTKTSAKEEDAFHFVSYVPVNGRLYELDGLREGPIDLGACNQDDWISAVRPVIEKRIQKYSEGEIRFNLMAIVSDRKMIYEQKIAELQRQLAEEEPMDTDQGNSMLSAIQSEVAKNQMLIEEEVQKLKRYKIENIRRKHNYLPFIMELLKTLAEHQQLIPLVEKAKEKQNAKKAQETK
Method in brief: as §1

[8] = molecular target: USP10 (UniProt Q14694)
Method in brief: as §1

[9] = molecular target: T6, USP15 (UniProt Q9Y4E8)
T6 sequence (whole entry): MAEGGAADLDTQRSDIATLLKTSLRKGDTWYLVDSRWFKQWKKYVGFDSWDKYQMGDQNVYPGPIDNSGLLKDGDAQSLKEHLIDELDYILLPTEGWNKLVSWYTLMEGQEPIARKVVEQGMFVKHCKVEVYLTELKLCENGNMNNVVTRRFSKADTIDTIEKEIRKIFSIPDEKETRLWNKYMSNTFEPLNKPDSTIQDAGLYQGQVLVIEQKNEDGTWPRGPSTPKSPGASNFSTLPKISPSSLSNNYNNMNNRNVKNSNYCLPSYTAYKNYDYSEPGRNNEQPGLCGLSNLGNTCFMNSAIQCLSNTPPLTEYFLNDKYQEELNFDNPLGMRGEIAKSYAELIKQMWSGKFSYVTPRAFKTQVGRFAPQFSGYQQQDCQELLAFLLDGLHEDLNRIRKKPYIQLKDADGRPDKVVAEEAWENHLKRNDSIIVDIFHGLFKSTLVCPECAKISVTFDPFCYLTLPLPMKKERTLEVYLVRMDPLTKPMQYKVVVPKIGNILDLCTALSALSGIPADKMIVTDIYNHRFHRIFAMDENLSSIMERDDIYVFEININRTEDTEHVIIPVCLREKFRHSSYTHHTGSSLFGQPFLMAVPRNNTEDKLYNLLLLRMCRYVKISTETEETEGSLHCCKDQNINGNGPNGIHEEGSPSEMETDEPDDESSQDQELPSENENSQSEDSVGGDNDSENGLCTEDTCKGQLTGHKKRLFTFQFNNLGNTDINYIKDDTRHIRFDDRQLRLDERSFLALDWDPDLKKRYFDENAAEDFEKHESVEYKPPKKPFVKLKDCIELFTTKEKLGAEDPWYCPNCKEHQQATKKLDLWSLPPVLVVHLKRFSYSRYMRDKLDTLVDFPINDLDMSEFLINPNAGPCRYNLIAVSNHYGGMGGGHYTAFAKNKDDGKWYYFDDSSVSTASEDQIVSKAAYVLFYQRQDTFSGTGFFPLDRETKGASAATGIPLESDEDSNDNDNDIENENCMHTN
Method in brief: as §1

[10] = molecular target: USP16 (UniProt Q9Y5T5)
Method in brief: as §1

Measured: log2 ratio of Biotin-Ahx-Ub-VS probe labelling

Sequence of USP10 (Q14694 whole entry): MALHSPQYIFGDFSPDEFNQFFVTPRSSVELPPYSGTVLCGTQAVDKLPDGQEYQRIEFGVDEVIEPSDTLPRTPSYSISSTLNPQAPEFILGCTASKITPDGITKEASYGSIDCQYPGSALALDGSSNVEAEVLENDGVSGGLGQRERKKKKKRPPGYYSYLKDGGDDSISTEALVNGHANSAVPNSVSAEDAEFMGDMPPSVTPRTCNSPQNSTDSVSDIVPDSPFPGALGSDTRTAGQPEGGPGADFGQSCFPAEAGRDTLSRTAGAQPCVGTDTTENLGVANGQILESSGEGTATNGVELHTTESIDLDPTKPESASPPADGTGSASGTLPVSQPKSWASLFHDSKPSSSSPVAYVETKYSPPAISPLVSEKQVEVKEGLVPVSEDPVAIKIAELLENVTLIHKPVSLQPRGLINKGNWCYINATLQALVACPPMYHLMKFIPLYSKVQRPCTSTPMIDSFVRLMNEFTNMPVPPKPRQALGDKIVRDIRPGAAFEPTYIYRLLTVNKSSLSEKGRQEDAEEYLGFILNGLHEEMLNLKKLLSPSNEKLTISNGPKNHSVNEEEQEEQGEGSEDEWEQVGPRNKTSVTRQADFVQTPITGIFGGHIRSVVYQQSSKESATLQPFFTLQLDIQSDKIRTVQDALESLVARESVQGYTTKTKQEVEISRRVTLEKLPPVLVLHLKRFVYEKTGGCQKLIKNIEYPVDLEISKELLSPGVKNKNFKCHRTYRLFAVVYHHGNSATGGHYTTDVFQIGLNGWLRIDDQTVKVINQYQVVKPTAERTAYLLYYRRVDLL
Sequence of UCHL1 (P09936 whole entry, looked up): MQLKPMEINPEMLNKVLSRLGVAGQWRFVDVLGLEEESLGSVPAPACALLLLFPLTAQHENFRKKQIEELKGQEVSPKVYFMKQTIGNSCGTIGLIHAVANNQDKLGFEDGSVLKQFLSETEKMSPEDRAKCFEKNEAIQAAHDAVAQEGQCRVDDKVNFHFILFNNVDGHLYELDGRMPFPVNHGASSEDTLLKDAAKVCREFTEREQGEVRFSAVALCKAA
Sequence of USP16 (Q9Y5T5 whole entry, looked up): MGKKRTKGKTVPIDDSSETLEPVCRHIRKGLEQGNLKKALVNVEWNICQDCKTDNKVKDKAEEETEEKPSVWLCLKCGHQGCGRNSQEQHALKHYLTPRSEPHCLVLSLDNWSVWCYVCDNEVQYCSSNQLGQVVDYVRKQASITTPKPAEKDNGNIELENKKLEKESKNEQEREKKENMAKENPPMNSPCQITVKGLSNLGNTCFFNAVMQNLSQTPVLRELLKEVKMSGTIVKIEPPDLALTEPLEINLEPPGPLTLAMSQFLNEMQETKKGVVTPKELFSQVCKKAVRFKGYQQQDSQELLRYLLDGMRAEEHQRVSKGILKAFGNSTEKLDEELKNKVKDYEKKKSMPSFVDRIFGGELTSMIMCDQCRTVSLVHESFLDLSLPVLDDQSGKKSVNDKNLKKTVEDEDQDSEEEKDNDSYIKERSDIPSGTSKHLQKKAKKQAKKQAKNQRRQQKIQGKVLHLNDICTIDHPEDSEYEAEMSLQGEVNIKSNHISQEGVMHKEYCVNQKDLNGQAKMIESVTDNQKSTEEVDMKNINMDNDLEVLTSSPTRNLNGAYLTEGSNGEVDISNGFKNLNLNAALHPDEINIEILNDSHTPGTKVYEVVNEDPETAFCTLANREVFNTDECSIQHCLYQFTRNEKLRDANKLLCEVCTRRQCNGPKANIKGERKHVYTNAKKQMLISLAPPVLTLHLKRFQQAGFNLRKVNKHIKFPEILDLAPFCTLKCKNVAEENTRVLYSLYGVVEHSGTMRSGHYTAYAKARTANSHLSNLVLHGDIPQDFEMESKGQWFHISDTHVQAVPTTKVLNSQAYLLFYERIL

O=C(CCl)NCc1noc(C2CC2)n1
inactive: [1] -0.344 | [2] -0.572 | [3] -0.106 | [4] -0.219 | [6] 0.307 | [7] -0.363 | [8] -0.164 | [9] -0.193 | [10] -0.127
active: [5] -1.67
